From PubChem BioAssay (NCI) come the findings set out here.

This is part of a sample that, as a whole, favours compounds with a hit. Of some 83,000 tested, about 20% had one in any assay.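 Interpretation: 100, growth as untreated; towards 0, rising growth inhibition; 0, no net growth; 0 to -100, cell death. Compounds scoring below 10 were considered active.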 Unmarked numbers belong to inactive results. The source made the active and inactive calls.

Experiment in all cases: NCI-60 one-dose screen, 48 h (100 = growth as untreated, 0 = no growth, -100 = all killed)
Common to all, as to details: 10 µM unless noted

In test [1] the test system is DU-145 prostate.
Test [2] concerns K-562 leukemia.
The test system of test [3] is MALME-3M melanoma.
Test [4] has as its system MDA-MB-231 breast.
The test system of test [5] is RXF 393 renal.
Test [6] relates to SF-268 CNS.
Test [7] relates to SF-295 CNS.
The test system of test [8] is SF-539 CNS.
Test [9] concerns UACC-257 melanoma.
For test [10], the system named is M14 melanoma.
The subject of test [11] is HCT-15 colon.
Test [12] concerns HT29 colon.
For test [13], the system named is SNB-75 CNS.
For test [14], the system named is SNB-19 CNS.
Test [15] has as its system U251 CNS.
Test [16] concerns PC-3 prostate.
Test [17] relates to SK-MEL-5 melanoma.
In test [18] the test system is UACC-62 melanoma.
Test [19] relates to LOX IMVI melanoma.
The subject of test [20] is SK-MEL-28 melanoma.

Regarding `O=CNc1cccc(-n2cnc3cc(-c4ccc(O)cc4)ccc32)c1`, the growth in [1] was 43.7%; in [2], 12.2%; in [3], 42.8%; in test [4], 55.3%; in test [5], 11%; in test [6], 40.7%. In addition, the growth is 25.5% in test [7]; -6.56% (active) in test [8]; 84.7% in test [9]; 57.2% in test [10]; 15.5% in [11]; 22.7% in test [12]. Moreover, the growth was 21.4% in test [13]; 43.3% in [14]; 25.4% in [15]; 49% in test [16]; 35.6% in test [17]; 38.2% in test [18]. Moreover, the values for the growth in test [19] and in [20] were 21.2% and 56.2%, respectively.
With `N/C(=N\c1nc2ccccc2s1)NC(=O)Nc1ccccc1[N+](=O)[O-]`, the growth was 1.45% (active) in test [1]; 10.6% in test [2]; 44.6% in test [3]; -1.5% (active) in [4]; 36.4% in test [5]; 23% in test [6]. Moreover, the growth was 1.71% (active) in test [7]; -41.1% (active) in test [8]; 60.1% in test [9]; 16.3% in test [10]; 5.8% (active) in [11]; -31.5% (active) in test [12]. In addition, the growth in [13] is 19.5%; in [14], 21.1%; in test [15], 7.5% (active); in test [16], 29.3%; in test [17], -21.5% (active); in test [18], 12%. Besides, the growth in test [19] is 10%; in test [20] it was 51%.
As for `CN1C(=O)C(O)(CC(=O)c2cc3ccccc3oc2=O)c2ccccc21` (stereo not given), the growth was 137% in test [1]; 72.7% in test [2]; 94.7% in [3]; 91.8% in test [4]; 122% in test [5]; 98.8% in test [6]. The growth in [7] is 96.3%; in [8], 93.3%; in test [9] it was 109%; in [10], 94.2%; in test [11], 94.7%; in [12], 104%. In addition, the growth in [13] is 107%; in [14] it was 93.3%; in test [15], 97.2%; in test [16], 92.4%; in test [17], 100%; in test [18], 86.8%. Also, the growth in test [19] was 87.9%; in [20] it was 107%.
As for `COc1ccc(NC(=O)CSc2nnc(-c3ccc(-c4nc5ccccc5[nH]4)cc3)o2)cc1`, the growth in [1] is 5.8% (active); in test [2] it was 22.2%; in [3], 10.2%; in test [4] it was 19.2%; in test [5], -54.4% (active); in test [6] it was 49.6%. Moreover, the growth in [7] is 74.8%; in test [8], -86.6% (active); in [9], 36.4%; in test [10], 1.64% (active); in test [11], 18.2%; in test [12], 18%. Moreover, the growth in test [13] was 63.4%; in test [14] it was -5.58% (active); in test [15], -68.2% (active); in [16], 25.1%; in test [17], 14%; in test [18], 17.8%. Also, the growth in test [19] was -63.9% (active); in test [20] it was -72.3% (active).
For `CCc1ccccc1NC(=O)N/C(N)=N/c1nc2ccccc2s1`, the growth in test [1] is -8.39% (active); in test [2] it was 10.6%; in test [3] it was 5.84% (active); in [4] it was -21.3% (active); in test [5], 11.8%; in [6] it was 29.6%. For the same compound, the growth in test [7] was -9.81% (active); in [8], -50.4% (active); in test [9], 49.7%; in test [10], 9.76% (active); in [11] it was 0.728% (active); in test [12], -25% (active). The growth is 3.91% (active) in [13]; 9.49% (active) in test [14]; -18.9% (active) in test [15]; 21.8% in test [16]; -59.1% (active) in test [17]; 13.8% in test [18]. Also, the results for the growth in test [19] and in test [20] were -53.7% (active) and 38%, respectively.
Turning to `COc1cccc(-c2ccc(/C=N/NC(=O)c3[nH]c4ccc(Br)cc4c3-c3ccccc3)s2)c1`, the growth is 2.3% (active) in test [1]; 15.7% in test [2]; 33.1% in [3]; -20.5% (active) in [4]; -63% (active) in [5]; -9.89% (active) in [6]. Besides, the growth in test [7] was -46.2% (active); in test [8], -83.9% (active); in [9] it was 45.7%; in test [10], -4.68% (active); in test [11], 3.37% (active); in test [12] it was -32.2% (active). For the same compound, the growth is 36.8% in test [13]; 11.7% in test [14]; -23% (active) in test [15]; 23.7% in test [16]; -60.9% (active) in [17]; -17.1% (active) in test [18]. Moreover, the growth was 4.04% (active) in test [19] and 8.82% (active) in [20].
With `N#Cc1cc(-c2ccc3ncnc(N4CCc5cc(F)c(Cl)cc54)c3c2)cnc1N`, the growth in test [1] is 8.95% (active); in test [2] it was 37.8%; in test [3], 50.6%; in test [4], 28.7%; in test [5], 17.9%; in [6] it was 46.5%. For the same compound, the growth in [7] is 40.1%; in test [8], 35.6%; in test [9], 90.2%; in [10], 36.8%; in test [11], 23.3%; in [12], 34.2%. Also, the growth in [13] is 24.9%; in test [14], 57.9%; in [15], 57%; in test [16], 33.8%; in [17], 55.9%; in test [18], 56.7%. Also, the results for the growth in test [19] and in [20] were 28.4% and 61.2%, respectively.
